Compound activity as filed in PubChem BioAssay.
Only some compounds are listed: those with a hit (about 1.7% of all), similar ones and a draw of the others.
PTHR1 ag: activates the human parathyroid hormone receptor PTHR1; Q03431; HEK293 GP2 PTHR1 cells, GloSensor cAMP luminescence, 1 h; Potency, µM (series often up to 115 µM), for the others: top-dose activation, hits mostly activators; actives 0.075% (n = 410,000); AID 743266; note: nearly all actives have a fitted effect of over 55% in size
Target sequence (Q03431 whole entry, looked up): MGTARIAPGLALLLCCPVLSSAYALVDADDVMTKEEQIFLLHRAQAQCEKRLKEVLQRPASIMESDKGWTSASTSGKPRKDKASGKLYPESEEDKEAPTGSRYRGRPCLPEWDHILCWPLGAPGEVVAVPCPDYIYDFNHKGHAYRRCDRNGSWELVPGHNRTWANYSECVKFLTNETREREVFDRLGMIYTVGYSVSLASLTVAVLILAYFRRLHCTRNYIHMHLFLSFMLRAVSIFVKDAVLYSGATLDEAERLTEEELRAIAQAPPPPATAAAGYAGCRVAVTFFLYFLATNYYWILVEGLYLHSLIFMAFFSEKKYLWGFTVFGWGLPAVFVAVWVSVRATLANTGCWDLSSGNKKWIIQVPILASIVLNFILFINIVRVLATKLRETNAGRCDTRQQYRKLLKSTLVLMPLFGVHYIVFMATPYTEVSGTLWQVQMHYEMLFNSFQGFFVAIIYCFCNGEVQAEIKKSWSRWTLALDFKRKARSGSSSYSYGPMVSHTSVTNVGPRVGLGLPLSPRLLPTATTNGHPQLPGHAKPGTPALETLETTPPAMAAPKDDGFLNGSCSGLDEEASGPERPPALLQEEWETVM
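HEK-293-derived GP2 cells expressing PTHR1 and a GloSensor cAMP reporter, 3,000/well, plated overnight, given luciferin plus IBMX (each 0.5 mM as added) for 1 h at 37 °C, then compound for 1 h at 37 °C. Luminescence was read after 15 min at room temperature.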
GLP1R cytotox: cytotoxicity in counter-screen for GLP-1R inverse agonists. AID 624418. Potency, µM (titrated, usually from 38.3 µM), inactives show at the top dose activity change, negative = inhibition, most hits filed as inhibitors. HEK293 cAMP-luciferase reporter cells, luminescence, 24 h. actives 0.13% (n = 410,000);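 note: loss of luciferase light is scored as toxicity; % is set by controls: 0 for no effect and ±100 for the full control effect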
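Compound-treated cells are incubated 24 hr at 37 deg C under 5% CO2 after a 12 hour attachment period, then luciferase detection reagent is added and luminescence is measured following 12 min at room temperature; lowered signal indicates toxicity.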
GLP1R inv ag: GLP-1 receptor (human) inverse agonism; HEK293 GLP-1R CRE-luciferase, luminescence, 24 h; GLP-1R form is constitutively active; P43220; actives 1.6% (n = 410,000); Potency, µM (top dose mostly 38.3 µM), for inactives: at the top dose activity change, negative = inhibition, most hits filed as inhibitors; note: % is set by controls: 0 for no effect and ±100 for the full control effect; nearly all actives have a fitted effect of over 55% in size
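Using stably transfected HEK293 (constitutively active GLP-1R, cAMP-luciferase reporter), compounds were incubated 24 hr and luciferase measured by luminescence.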
GLP-1R agonist: GLP-1 receptor (human) agonism | P43220 | HEK293 GLP-1R CRE-luciferase, luminescence, 4-6 h; cells express a hypersensitive GLP-1R form | Potency, µM (doses to about 45.6 µM), for the others: at the top dose activation, hits mostly activators | actives 0.007% (n = 380,000); note: % of control where 0% means no effect
Numbers without * were called inactive; i = inactive; ? = inconclusive; / = no result shown; ! = not confirmed by another sample; [ ] = remark or other dose. Calls come from the whole dose curve; as a rule, active = well fitted curve in the direction sought with a large enough effect; inconclusive = small, poorly fitted or top-dose-only effect, or another doubt; inactive = no such curve, though single readings can be large; an effect the other way counts as inactive or inconclusive. Potency is the fitted concentration of half-maximal effect.

SMILES | PTHR1 ag | GLP1R cytotox | GLP1R inv ag | GLP-1R agonist
CN(C)c1ccc(C2CNC(c3ccc(Cl)c([N+](=O)[O-])c3)c3[nH]c4ccccc4c32)cc1 (configuration not stated) | i | 15% | 4.5µM* | -2%
Nc1ccccc1Nc1cc(-c2cccc(Cl)c2)nn1-c1ccccc1 | -17% | -27% | 10µM* | -30%
Cc1c(Cl)cccc1NC(=O)C(C)N(c1ccccc1)S(C)(=O)=O (configuration not stated) | i | -6% | 6% | 0%
O=C(Nc1cc(Cl)cc(Cl)c1)c1cc(S(=O)(=O)NC2CCCC2)ccc1F | -10% | ? | ? | /
O=C(Nc1ccc(S(=O)(=O)NCC2CCCO2)cc1)c1cccc(F)c1 (configuration not stated) | -14% | 3% | 13% | 20%
COc1cccc(NC(=O)C(Sc2nnc(Nc3ccccc3C)s2)c2ccccc2)c1 (configuration not stated) | i | ? | 10µM* | -10%
Cc1cccc(S(=O)(=O)Nc2cc(Cl)ccc2N2CCOCC2)c1 | -14% | -2% | 10µM* | 7%
O=S(=O)(Nc1cc(C(F)(F)F)ccc1N1CCOCC1)c1ccccc1 | i | 3% | -27% | -2%
O=C(Cc1ccccc1)N/N=C/c1ccc2cccc(O)c2n1 | -6% | 5.6µM* | ? | 6%
CC12CCC(C(=O)n3c1nc1ccccc13)C2(C)C (configuration not stated) | ? | 22% | 1.6µM* | 7%
NC(=S)N/N=C/c1cccc(/C=N/NC(N)=S)c1 | i | -11% | 51% | 11%
CC1CCc2c(sc3nc(C4CC4)nc(N4CCN(C(=O)c5ccco5)CC4)c23)C1 (configuration not stated) | -34% | ? | 5.6µM* | -4%
CCc1nc2ccc(C(=O)NCCc3c[nH]c4ccccc34)cn2c1N(C=O)CCC(C)C | -21% | ? | 5.6µM* | 0%
O=C(C1CCCCCC1)N1CC[C@@H](N2CCC(O)CC2)[C@H](O)C1 | -20% | -5% | -9% | -17%
CC(C)(Oc1ccc(Cl)cc1)C(=O)NC1CCN(Cc2ccccc2)CC1 | i | -7% | 8.9µM* | 6%
COc1cccc(C(C)N(C)Cc2nc(COc3ccccc3)no2)c1 (configuration not stated) | -30% | 6% | 10µM* | 10%
CCOC(=O)c1c(NC(=O)Cc2ccccc2)sc2c1CC(C)(C)NC2(C)C | -14% | 0% | ? | ?
COc1cc(C(=O)NCCCN2CCCC2=O)cc(Br)c1OCc1ccccc1 | 18% | -5% | ? | 0%
Cc1cccc(OCc2nc(C#N)c(NCc3ccc4c(c3)OCO4)o2)c1 | -13%[57.5 µM] | -5% | 11µM* | 4%
Cc1cc(S(=O)(=O)N2CCN(c3ccccc3O)CC2)c(C)s1 | i | 2% | ? | 20%
COCCNC(=O)C1CCN(Cc2cc3ccccc3n2Cc2ccc(C)cc2)CC1 | -32% | -9% | 10µM* | /
CN[C@H](C)CCC=C(C)C | / | / | / | -4%
CCN(C(=O)c1ccccc1F)c1nc(-c2ccc(OC)cc2)cs1 | -30% | -6% | ? | -1%
Cc1ccnc(OC(C(=O)O)C(OCc2ccccc2)(c2ccccc2)c2ccc(C(F)(F)F)cc2)n1 (configuration not stated) | -31% | 15% | 10µM* | -2%
Cn1c2ccccc2c(=O)c2cc(C#CC3(O)CCCCC3)ccc21 | -93% | -1% | 1µM* | -5%
SMILES | PTHR1 ag | GLP1R cytotox | GLP1R inv ag | GLP-1R agonist
O=C(/C=C/c1ccc(F)cc1)NC(Cc1c[nH]c2ccccc12)C(=O)O (configuration not stated) | i | 13% | 1% | 3%
O=S(=O)(c1cc(F)ccc1F)N1CCN(c2ncccn2)CC1 | i | 1% | 16% | 8%
O=C(NNc1ccc([N+](=O)[O-])cc1[N+](=O)[O-])c1ccco1 | -17% | 10µM* | -18% | -2%
Cc1cc(S(=O)(=O)N2CCN(c3ccc(F)cc3)CC2)c(C)s1 | -44% | 12% | 10µM* | 7%
COc1ccc(-c2csc(N(CCCN(C)C)C(=O)c3ccccc3Cl)n2)cc1 | i | ? | ? | -5%
Cn1c(=O)n(CC(=O)NCC2CCCO2)c(=O)c2c3c(sc21)CCCC3 (configuration not stated) | i | 3% | 9% | 1%
COc1ccc(NC(=O)C2CCCN(S(=O)(=O)c3cccs3)C2)cc1OC (configuration not stated) | ? | -5% | -6% | 3%
CC(C)c1ccc(Nc2nc(NCc3ccco3)nc(N3CCOCC3)n2)cc1 | i | -9% | 2.2µM* | 9%
CC1CCCCC1NC(=O)CO/N=C/c1ccccc1OC(F)F (configuration not stated) | -16% | 0% | 10µM* | 25%
CN(C)CCNC(=O)C1CCN(Cc2cc3ccccc3n2Cc2ccccc2)CC1 | -35% | ? | ? | /
O=C1CCC2(CC1)NC(=O)N(c1ccccc1)N2 | -22% | 15% | ? | 0%
CC1(c2ccccc2)CC(C)(C)N2C(=O)C3(C(C#N)=C(N)Oc4cc(O)ccc43)c3cccc1c32 (configuration not stated) | -30% | ? | 5.6µM* | -13%
CCc1ccc(C2=NN(C(=O)OC)C(O)(C(F)(F)F)C2)cc1 (configuration not stated) | -16%[57.5 µM] | 0% | 7.9µM* | -1%
CC/C=C(\C(=O)N[C@H]1C(=O)N2C(C(=O)OCOC(=O)C(C)(C)C)=C(COC(N)=O)CS[C@H]12)c1csc(N)n1 | / | / | / | 0%
O=S(=O)(c1ccccc1)N1CCC(O)(CSc2ccccc2)CC1 | -18% | 6% | 10µM* | 14%
CCCn1c(SCC#N)nc2c(c1=O)C1(CCCC1)Cc1ccccc1-2 | i | -12% | ? | 0%
O=[N+]([O-])c1ccc(CSc2nnc(Cc3ccccc3)n2-c2ccc(F)cc2)cc1 | i | -26% | 10µM* | 23%
CCc1ccc2nc(NC(=O)C3CSC4(C)CCC(=O)N34)sc2c1 (configuration not stated) | i | -17% | 5.6µM* | 12%
CN1C(=O)Cc2cc(S(=O)(=O)NCc3ccc(Cl)cc3)ccc21 | i | 2% | 6% | /
CC(C)c1ccc(-c2nn(-c3ccccc3)cc2C2C(C#N)=C(N)OC3=C2C(=O)CC(C)(C)C3)cc1 (configuration not stated) | i | -30% | 13µM* | -11%
COc1cccc(C(=O)NCCc2csc(-c3ccc(Cl)cc3)n2)c1 | i | -6% | ? | /
O=C(NC(NC(=S)Nc1ccc(Cl)cc1)C(Cl)(Cl)Cl)c1ccco1 (configuration not stated) | -36% | ? | 3.5µM* | -2%
C/C(=N\NC(=O)c1n[nH]c2c1CCC2)c1ccco1 | -24% | 13% | 1.8µM* | -6%
CCCCCCN1C2=NCCN2c2ccccc21 | i | -18% | -25% | 3%
CCCCC(C)Sc1nc2c([nH]1)c(=S)n(C)c(=O)n2C (configuration not stated) | -60% | ? | ? | 15%
CCCCC(=O)Nc1ccc(OCc2cc(=O)n3c(C)csc3n2)cc1 | -40% | -1% | 4% | 0%
CCC(C)N1C(=O)CN(C2CCCCCC2)C(=O)C1c1ccccc1F (configuration not stated) | i | -10% | 0% | 6%
